Bioassay records from PubChem BioAssay.
L3MBTL1 inh: inhibitors of human L3MBTL1; Q9Y468; AlphaScreen L3MBTL1–H3K9me1 peptide binding; Potency, µM (top dose mostly 57.1 µM), inactives show top-dose activity, negative = inhibition, most hits filed as inhibitors; actives 0.66% (n = 230,000); AID 485360; note: % is set by controls: 0 for no effect and ±100 for the full control effect; nearly all actives have a fitted effect of over 60% in size
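L3MBTL1 (50 nM) pre-complexed 30 min with biotinylated H3(1-15)K9me1 peptide (75 nM), then compounds added for 30 min at room temperature; AlphaScreen streptavidin donor/nickel chelate acceptor beads (10 ug/mL final) read after 30 min dark incubation.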
Sfp inh: blocks B. subtilis Sfp PPTase activity. AID 1490. actives 3.5% (n = 310,000). Potency, µM, inactives show largest response in the series, negative = inhibition, hits mostly inhibitors. Biochemical Sfp PPTase activity, qHTS;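 note: the enzyme is Sfp with the accession as filed and its product quenches rhodamine fluorescence; 0% = enzyme reaction without inhibitor and -100% = no enzyme wells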
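Buffer: 50 mM Hepes-Na pH 7.6, 10 mM MgCl2, 0.01% Nonidet P-40, 0.01% BSA. Enzyme 15 nM, pre-exposed to compound 15 min; substrates then added and fluorescence change tracked over 30 min.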
BAZ2B block: inhibitors of human BAZ2B bromodomain; Q9UIF8; Potency, µM (titrated, usually from 114 µM), inactives show at the highest dose activity change, negative = inhibition, usual class: inhibitors; AlphaScreen BAZ2B-H3K14Ac peptide displacement; actives 4.4% (n = 360,000); note: % is set by controls: 0 for no effect and ±100 for the full control effect; nearly all actives have a fitted effect of over 60% in size
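AlphaScreen displacement of biotin-H3(5-23)K14Ac peptide (50 nM final) from BAZ2B (50 nM final) in PBS pH 7.4, 0.01% Tween-20; complex preformed 30 min RT, then compounds (top 110 uM) 30 min RT, beads 20 min dark.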
G9a block: blocks human histone lysine methyltransferase G9a | Potency, µM (highest dose often 102 µM), inactives show at the top dose activity, negative = inhibition, actives largely listed as inhibitors | Q96KQ7 | G9a H3K9 monomethylation, AlphaScreen, 2 h | actives 8.8% (n = 350,000); note: % is set by controls: 0 for no effect and ±100 for the full control effect; nearly all actives have a fitted effect of over 75% in size
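Signal arises when biotinylated H3K9 peptide, once monomethylated, bridges streptavidin donor and antibody-captured acceptor beads. Enzyme at 20 nM was preincubated 15 min with test compounds; peptide 500 nM and SAM 20 uM then reacted for 2 h.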
HP1b chromo inh: blocks HP1-beta chromodomain binding to methylated histone tails | P83916 | AlphaScreen HP1-beta / biotin-H3K9me3 peptide binding | Potency, µM (top dose mostly 114 µM), inactives show at the highest dose activity change, negative = inhibition, hits mostly inhibitors | actives 0.56% (n = 390,000); note: nearly all actives have a fitted effect of over 70% in size
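HP1-beta protein (50 nM final) preincubated 30 min at room temperature with biotinylated H3(1-18)K9me3 peptide (50 nM) in PBS pH 7.4, 0.01% Tween-20, then compound added for 30 min. AlphaScreen streptavidin donor/nickel chelate acceptor beads (10 ug/mL final), 30 min dark, luminescence read.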
JMJD2A Tudor inh: inhibitors of human JMJD2A Tudor domain. O75164. AlphaScreen JMJD2A-Tudor / H3K4me3 peptide binding. Potency, µM (top dose mostly 114 µM), without a hit: at the top dose activity change, negative = inhibition, hits mostly inhibitors. actives 4.4% (n = 390,000). AID 504339; note: % is set by controls: 0 for no effect and ±100 for the full control effect; nearly all actives have a fitted effect of over 50% in size
Target sequence (O75164 whole entry, looked up, the tested form may be a part): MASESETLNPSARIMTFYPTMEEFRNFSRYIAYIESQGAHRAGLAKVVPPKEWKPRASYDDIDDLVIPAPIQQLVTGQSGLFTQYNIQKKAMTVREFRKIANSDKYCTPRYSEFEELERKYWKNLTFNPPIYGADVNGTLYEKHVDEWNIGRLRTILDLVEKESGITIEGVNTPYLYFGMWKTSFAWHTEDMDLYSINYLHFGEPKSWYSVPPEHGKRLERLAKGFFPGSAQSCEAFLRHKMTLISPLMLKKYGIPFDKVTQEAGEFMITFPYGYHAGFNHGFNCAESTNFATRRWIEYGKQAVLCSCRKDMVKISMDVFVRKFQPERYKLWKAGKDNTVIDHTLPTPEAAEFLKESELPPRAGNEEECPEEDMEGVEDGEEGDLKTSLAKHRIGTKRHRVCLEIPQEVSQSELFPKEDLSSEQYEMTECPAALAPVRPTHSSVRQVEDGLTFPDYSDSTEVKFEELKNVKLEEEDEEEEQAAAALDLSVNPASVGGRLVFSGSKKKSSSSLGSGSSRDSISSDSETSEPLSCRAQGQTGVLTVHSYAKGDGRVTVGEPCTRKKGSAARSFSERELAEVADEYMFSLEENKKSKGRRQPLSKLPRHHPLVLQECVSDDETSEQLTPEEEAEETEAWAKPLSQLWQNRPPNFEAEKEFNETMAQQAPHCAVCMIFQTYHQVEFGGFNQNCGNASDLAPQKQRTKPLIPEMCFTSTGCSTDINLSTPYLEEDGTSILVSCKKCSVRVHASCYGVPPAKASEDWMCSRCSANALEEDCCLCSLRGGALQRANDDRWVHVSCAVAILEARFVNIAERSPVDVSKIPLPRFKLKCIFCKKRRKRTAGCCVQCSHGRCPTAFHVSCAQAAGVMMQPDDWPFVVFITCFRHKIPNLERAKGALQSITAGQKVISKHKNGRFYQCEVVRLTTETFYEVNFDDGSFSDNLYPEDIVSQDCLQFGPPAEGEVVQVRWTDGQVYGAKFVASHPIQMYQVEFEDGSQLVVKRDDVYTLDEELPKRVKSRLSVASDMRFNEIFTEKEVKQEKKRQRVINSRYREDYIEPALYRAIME
The depositor's hits bear a star; ? = inconclusive; . = not tested or not shown; [ ] = remark or other dose. Compounds with a hit are over-represented: about 12% of the library has one in this group of screens. Calls come from the whole dose curve; as a rule, active = well fitted curve in the direction sought with a large enough effect; inconclusive = small, poorly fitted or top-dose-only effect, or another doubt; inactive = no such curve, though single readings can be large; an effect the other way counts as inactive or inconclusive. Potency is the fitted concentration of half-maximal effect.

SMILES	L3MBTL1 inh	Sfp inh	BAZ2B block	G9a block	HP1b chromo inh	JMJD2A Tudor inh
O=C(Nc1cccc(S(=O)(=O)N2CCOCC2)c1)c1cccc(S(=O)(=O)N2CCCCC2)c1	-0.3%	.	3.4%	?	16.0%	-17.9%
CS(=O)(=O)c1ccc(CNC(=O)C2(C(F)(F)F)CC(CCCO)CCCO2)cc1 (centres undefined)	.	7.0%	.	.	34.9%	0.0%
c1ccc(COc2cccc(CNCc3ccccn3)c2)cc1	-17.5%	?	?	0.0%[12.7 µM]	40.4%	-26.8%
Cc1ccc(NC(=O)CCc2c(C)nc3cc(-c4ccccc4)nn3c2C)cc1F	.	.	-4.3%	6.3%[59 µM]	11.7%	-14.1%
O=[N+]([O-])C1=CC=C2C(=NC3(CCCCC3)N2O)C1=NCCc1ccccc1	.	13.7%	-23.7%	7.08µM*	-22.2%	-12.8%[11.4 µM]
COC(=O)c1sccc1NC(=S)Nc1ccc(F)cc1F	-5.5%	-12.4%	-22.1%	?	27.8%	-8.7%
CNC(=O)CCCCCNS(=O)(=O)c1ccc(C)cc1	-19.0%	-5.6%	4.9%	-0.9%[59 µM]	?	-9.9%[11.4 µM]
COCCNC(=O)CN1CCN(C(c2ccccc2)c2ccccc2)CC1	-2.9%	?	?	14.1µM*	?	8.91µM*
CCc1ccc(CNC(=O)C2CCCN(c3nnc(C)c4c(C)n(-c5ccccc5)nc34)C2)cc1 (centres undefined)	.	56.2µM*	79.4µM*	?	43.2%	?
O=C1CC(N2CCCCCC2)C(=O)N1c1ccc(F)cc1 (centres undefined)	-3.7%	-5.5%	-17.8%	11.2µM*	34.6%	-4.8%
COc1ccc(C(=O)N2CCCC(CCC(=O)NCc3ccc(F)c(F)c3)C2)cc1F (centres undefined)	-0.8%	13.3%	-7.3%	.	58.0%	5.3%[11.4 µM]
COc1ccc(N2CC(C(=O)Nc3cc(C(F)(F)F)ccc3N3CCCC3)CC2=O)c(OC)c1 (centres undefined)	-3.6%	.	-27.3%	?	1.1%	-17.3%
O=C(CSc1nnc(CNC(=O)c2ccccc2F)o1)c1ccccc1	-1.6%	?	6.7%	70.8µM*	1.1%	?
O=C(CSc1ccc([N+](=O)[O-])cn1)Nc1ccccc1N1CCOCC1	.	6.3%	-25.2%	39.8µM*	15.6%	-27.2%
CCCc1cc(=O)[nH]c(SCC(=O)Nc2cccc(S(=O)(=O)N3CCCCC3)c2)n1	-9.0%	.	-12.6%	-43.0%[59 µM]	45.1%	-10.8%
O=C(C1CCN(S(=O)(=O)c2ccccc2)CC1)N1CCN(Cc2ccc3c(c2)OCO3)CC1	.	2.9%	-1.1%	87.8%	-1.9%	-18.2%
CCOc1ccccc1NC(=O)c1cc(S(=O)(=O)N2CCOCC2)ccc1C	.	-2.7%	-8.3%	-1.8%[0.501 µM]	2.1%	-14.6%
O=C(NC1CCCCC1)c1c2c(nc3ccccc13)CCC2	-12.5%	-7.7%	50.1µM*	?	25.4%	-24.1%
O=C1CCC[C@@H]2[C@H](Cc3ccccc3)[C@@H](O)C[C@@H]3CCN1[C@@H]32	.	.	.	.	41.0%	-5.6%
CC(=O)N1c2ccccc2C(=O)C1N1CCN(c2cc(Cl)ccc2C)CC1 (centres undefined)	.	.	?	7.94µM*	54.7%	-28.6%
CC[C@H](C)[C@H](NC(=O)[C@H](Cc1ccc(O)cc1)NC(=O)[C@@H]1CCCN1C(=O)[C@@H](NC(=O)[C@@H](N)CCCCN)[C@@H](C)CC)C(=O)N[C@@H](CC(C)C)C(=O)O	.	15.5%	.	.	.	.
C#CCOCCOCCOCCNc1nc(N2CCN(C(=O)[C@H](CCCCN)n3cc([C@@H](N)CO)nn3)CC2)nc(N2CCN(C(=O)[C@H](Cc3cc4ccccc4[nH]3)n3cc([C@@H](N)CO)nn3)CC2)n1	.	7.3%	22.4µM*	?	.	.
N#Cc1c(SCC(N)=O)nc2c(c1-c1ccncc1)CCCC2	0.7%	-40.6%	-3.9%	39.8µM*	38.0%	?
Cc1cccc(N2CCN(c3ccc(NC(=O)/C=C(/C(=O)O)c4ccccc4)cc3)CC2)c1	-18.6%	?	?	8.91µM*	?	?
CC(=O)N1c2ccccc2C(=O)C1N1CCN(c2ccc(Cl)cc2)CC1 (centres undefined)	.	.	-1.4%	-48.1%[59 µM]	10.8%	-17.5%
SMILES	L3MBTL1 inh	Sfp inh	BAZ2B block	G9a block	HP1b chromo inh	JMJD2A Tudor inh
O=C(CSc1nnc(C2CC2)n1-c1ccccc1)NCc1ccco1	.	-15.5%	14.3%	79.4µM*	21.6%	-20.4%
Cc1ccccc1NC(=O)CSc1ccc(-c2ccc(-n3cccn3)cc2)nn1	-2.4%	.	0.8%	17.6%[59 µM]	3.3%	-15.2%
CC(C)C(OC(=O)C1=Cc2ccccc2OC1)C(=O)NCC1CCCO1 (centres undefined)	.	.	.	.	?	50.1µM*
CCOC(=O)c1c(S(=O)(=O)N2CCCC(C(=O)N3CCN(c4ccc(F)cc4)CC3)C2)c(C)n(C)c1C (centres undefined)	.	.	-18.1%	-0.5%[59 µM]	-0.2%	-27.3%
COC(=O)c1nnc(C(=O)NCc2ccccc2)c2[nH]c3ccccc3c12	.	-1.2%	.	.	.	.
Cc1ccc(O)c(CNc2cccc(C)n2)c1	-4.1%	3.5%	-34.6%	.	-5.7%	-27.9%
O=C(CSc1ccc([N+](=O)[O-])cn1)Nc1nccs1	.	0.3%	-6.2%	3.1%	39.5%	1.3%
O=C(O)CNC(=O)c1ccccc1I	.	2.6%	.	0.7%[59 µM]	.	.
CCOc1ccccc1Nc1nc(-c2sc(C)nc2C)cs1	-18.7%	?	?	?	5.6%	?
O=C(NNC(=S)Nc1ccccc1)c1cccnc1	.	5.3%	-22.9%	56.2µM*	37.5%	-11.9%
Cc1csc(NC(=O)c2nc3nc(C)cc(C)n3n2)n1	4.5%	-16.3%	?	?	4.3%	79.4µM*
CCOC(=O)N1CCC(NCCNC(=O)c2ccc(F)c(F)c2)CC1	4.2%	.	-0.5%	3.1%[0.501 µM]	34.2%	-0.7%
N[C@@H](CCCP(=O)(O)O)C(=O)O	.	8.3%	.	.	.	.
COc1ccc(S(=O)(=O)N2CCC(C(=O)NC3CCCCC3)CC2)cc1OC	-4.7%	.	-5.0%	-20.7%	15.1%	-6.1%
Cc1ccc(C(=O)Nc2cccc(OCc3cc(=O)n4c5c(sc4n3)CCCC5)c2)cc1	.	.	2.3%	16.9%[59 µM]	28.8%	0.0%
CCn1cnc2c1c(=O)n(Cc1cccc(Br)c1)c(=O)n2Cc1ccccc1	.	-5.6%	-0.5%	-7.7%[59 µM]	19.4%	70.8µM*
N#CCCn1c(=O)c(-c2ccccc2)nc2cnc(Oc3ccccc3)nc21	.	2.2%	.	4.6%[12.7 µM]	.	.
